# Experimental data from PubChem BioAssay AID1851 (National Center for Advancing Translational Sciences (NCATS), 2009).
# Values joined by “and” are separate entries in the source; they are usually repeats but may differ in a detail not shown here. Equal entries are not always repeated. Out of some 16,000 compounds screened, about 5,100 (32%) were called active. About 25% were inconclusive and are not listed. The list shows a part of the results. Unmarked numbers belong to inactive results. The call rests on the fitted dose curve; in most records, active means well fitted curve in the direction sought with a large enough effect; inconclusive means small, poorly fitted or top-dose-only effect, or effect the other way; inactive means no such curve, though single readings can be large or run the other way.
# Target: Cytochrome P450 3A4 (Homo sapiens) (UniProt P08684)
# Sequence (P08684 whole entry, looked up): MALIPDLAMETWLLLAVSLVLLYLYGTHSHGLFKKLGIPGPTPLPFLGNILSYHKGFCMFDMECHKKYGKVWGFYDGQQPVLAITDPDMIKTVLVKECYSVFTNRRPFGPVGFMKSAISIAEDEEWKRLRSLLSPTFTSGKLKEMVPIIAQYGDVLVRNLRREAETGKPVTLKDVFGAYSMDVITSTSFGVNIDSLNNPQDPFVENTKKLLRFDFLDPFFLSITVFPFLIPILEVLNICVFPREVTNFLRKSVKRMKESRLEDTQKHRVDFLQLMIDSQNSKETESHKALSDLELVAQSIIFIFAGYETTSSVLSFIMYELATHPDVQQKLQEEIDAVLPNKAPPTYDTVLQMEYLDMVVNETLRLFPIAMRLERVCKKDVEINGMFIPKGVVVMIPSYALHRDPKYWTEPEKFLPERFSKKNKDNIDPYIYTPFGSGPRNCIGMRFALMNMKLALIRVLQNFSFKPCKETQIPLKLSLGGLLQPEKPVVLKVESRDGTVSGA
# Assay: Cytochrome panel assay with activity outcomes
# Settings: recombinant CYP, pro-luciferin dealkylation, luminescence, p450-cyp3a4; series mostly up to 57.1 µM
# On the % scale 0 is the no-effect control and ±100 the full control effect.
Structure (SMILES),AC50,"activity, negative = inhibition"
COc1ccccc1CNC(=O)CCN1C(=O)COc2ccc(C)cc21,11.2 µM (active),–
Clc1ccc2c(NC3CCC(N4CCCCC4)CC3)ccnc2c1 (stereo not given),–,-1.29% [at 11.4 µM]
O=C(O)c1cc(=O)c2ccc(Cl)cc2[nH]1,inactive,–
O=C(c1cccc(F)c1)N1CCC[C@@]2(CCN(c3ccccc3)C2)C1,6.31 µM (active),–
CCn1c(SCc2nc3ccccc3[nH]2)nnc1-c1ccc(OC)cc1,3.16 µM (active),–
COc1ccc(/C(O)=C2/C(=O)C(=O)N(Cc3cccnc3)C2c2ccco2)cc1OC (stereo not given),14.1 µM (active),–
CCOC(=O)N/N=C1/C[C@@H](O)[C@@H](O)[C@@H]2[C@@H]3C(=O)N(C(C)(C)C)C(=O)[C@H]3CC[C@@H]12,–,-11.7% [at 11.4 µM]
COc1cc(/C=C(\C#N)C(N)=O)cc(CSc2nc3ccccc3s2)c1O,3.98 µM (active),–
Cn1nnnc1SCC(=O)Nc1ccccc1[N+](=O)[O-],inactive,–
O=C(c1cnccn1)N1CCC[C@@]2(CCN(c3cccc(-c4ccccc4)c3)C2)C1,3.98 µM (active),–
CC(C)NNC(=O)c1ccncc1,inactive,–
N#CCCn1c(=O)c(CCc2ccccc2)nc2cnc(Oc3cccc(Cl)c3)nc21,0.794 µM (active),–
COC(=O)c1sccc1NC(=O)c1cc(-c2ccc(C)cc2C)nc2ccccc12,7.08 µM (active),–
COc1ccc(Br)c2c1C[C@H](C(=O)O)CC2,–,-12.7% [at 11.4 µM]
O=c1c2ccccc2c(-c2ccccc2)nn1Cc1ccc(Cl)cc1,17.8 µM (active),–
COc1ccccc1NC(=O)CSc1nc2ccccc2cc1Cc1ccccc1,2.82 µM (active),–
Cc1nnc(NC(=O)CCC(=O)NCc2cccs2)s1,inactive,–
CCOC(=O)c1ccc(NC(=O)CC2NCCNC2=O)cc1 (stereo not given),inactive,–
NCCCCN,inactive,–
COc1ccc(CC(=O)NC(=S)Nc2ccc(S(=O)(=O)NC(C)(C)C)cc2)cc1,6.31 µM (active),–
CCOc1ccc(NC(=O)c2ccc(OC)cc2)cc1,inactive,–
C[C@]12CC[C@H]3c4ccc(O)cc4CC[C@@H]3[C@H]1C/C(=N/O)[C@H]2O,–,-4.59% [at 11.4 µM]
c1ccc2c(CC3=NCCN3)cccc2c1,inactive,–

Structure (SMILES),AC50,"activity, negative = inhibition"
Cc1cc2nnc(SCC(=O)N3CCN(c4ccccc4)CC3)n2c(N)n1,14.1 µM (active),–
CCCCCc1nc2c(=O)[nH]c3ccccc3c2o1,inactive,–
C[C@H](C[C@H](N)C(=O)O)C(=O)O,inactive,–
Cc1oc(C(C)(C)C)cc1C(=O)Nc1cccc(/C=C/C(=O)O)c1,inactive,–
CCCN1C(=O)C(Cc2nc3ccccc3c(=O)n2C)c2ccccc21 (stereo not given),7.94 µM (active),–
CCC1(C)Cc2c(sc3nnn(CC(=O)Nc4ccc(C)cc4)c(=O)c23)CO1 (stereo not given),14.1 µM (active),–
COc1ncc2ncc(=O)n(CCC#N)c2n1,inactive,–
O=C(OCCN1CCOCC1)C1(c2ccccc2)CCCCC1,3.16 µM (active) and 1.58 µM (active),–
O=C(COc1cccc2ccccc12)N1c2ccccc2CCc2ccccc21,7.94 µM (active),–
CCCC[C@@H]1C[C@H]1C(NC(=O)c1ccco1)c1ccc(-c2ccccc2)cc1 (stereo not given in full),15.8 µM (active),–
CN(C)C(=O)Oc1cccc([N+](C)(C)C)c1,–,-1.98% [at 25.6 µM]
NC(=O)Nn1c(CCC(=O)O)ccc1-c1ccc(F)cc1,inactive,–
O=C(NCc1ccccc1Cl)C1CCN(S(=O)(=O)N2CCC3(CC2)OCCO3)CC1,14.1 µM (active),–
Cc1cccc(NC(=O)CC2Nc3cccc4cccc(c34)NC2=O)c1 (stereo not given),2.51 µM (active),–
COc1ccc2c(c1OC)C(=O)OC2Nc1ncccc1C (stereo not given),–,-2.44% [at 2.29 µM]
O=c1oc(-c2ccco2)nc2c1cnn2-c1ccccc1,inactive,–
COc1cccc(-c2cc(NCc3ccccc3)ncn2)c1,25.1 µM (active),–
Nc1ccc(-c2nc3c(Cl)c(N)ccc3[nH]2)cc1,1 µM (active),–
CCOc1cccc(/C(O)=C2/C(=O)C(=O)N(Cc3cccnc3)C2c2ccco2)c1 (stereo not given),12.6 µM (active),–
C/C(CCC(=O)OC[C@@H]1O[C@H](C#Cc2ccccc2)C=C[C@@H]1Oc1ccc(C)cc1)=N/O[C@@H](C)c1cn([C@H](CO)Cc2ccccc2)nn1,3.98 µM (active) and 3.16 µM (active),–
Clc1cccc(Nc2ncnc3ccc(Br)cc23)c1,14.1 µM (active),–
C/C(=N\NC(N)=S)c1ccc[nH]1,–,-6.66% [at 11.4 µM]
Cc1cnc(CNc2ncnc3ccc(-c4cccc(C#N)c4)cc23)cn1,3.16 µM (active),–

Structure (SMILES),AC50,"activity, negative = inhibition"
CCN1CCN(CCCNC(=O)C(NC(=O)C2CCC(C)CC2)C(C)C)CC1 (stereo not given),inactive,–
CC(C)c1ccc(Cn2ccc3c4c(N)nc(NC5CC5)nc4ccc32)cc1,6.31 µM (active),–
NC(=O)N1c2ccccc2C=Cc2ccccc21,inactive,–
CCC1(c2ccccc2)C(=O)NCNC1=O,inactive,–
COc1ccc2[nH]c3c(c2c1)CN(C)CC3,inactive,–
N#C/C(=C\N1CCNC1=S)C(=O)c1ccc2ccccc2c1,–,-26% [at 11.4 µM]
COCCn1c(=O)c(-c2cc(F)cc(F)c2)nc2cnc(N(C)C)nc21,inactive,–
Nc1cccc2cnccc12,7.94 µM (active),–
O=C(Nc1ccccc1N1CCN(C(=O)c2ccccc2)CC1)c1cc(Br)ccc1Cl,3.55 µM (active),–
CC(C)CNS(=O)(=O)c1cc(C(=O)N2CC(C)OC(C)C2)c(Cl)cc1Cl (stereo not given),3.16 µM (active),–
CCOC(=O)C1=C(c2ccccc2)N=c2s/c(=C\c3ccc(O)cc3)c(=O)n2C1c1cccs1 (stereo not given),3.55 µM (active),–
Cc1cccc(CNc2nc(-c3ccccc3CN(C)C)nc3ccccc23)c1,10 µM (active),–
CN(CC[C@@H](Oc1ccc(-c2ccccc2)cc1)c1ccc(F)cc1)CC(=O)O,inactive,–
CCOc1cc(-c2noc(N)c2C#N)cc(OCC)c1OCC,0.2 µM (active),–
C[C@@H](N=C(N)N)C(=O)O,–,-8.02% [at 11.4 µM]
NC(=O)C(=O)O,inactive,–
Cc1cc(=Nc2ccc3c(c2)c(N)cc(C)[n+]3C)nc(N)n1C,–,3.03% [at 11.4 µM]
O=C(CNC(=O)c1ccccn1)N/N=C/c1ccccc1,–,-5.67% [at 2.29 µM]
CC(C)=NO[C@@H](C)c1cn([C@H](CO)Cc2ccccc2)nn1,–,-28.8% [at 11.4 µM] and -23.4% [at 11.4 µM]
CCCN1C(=O)C2(/C(=C(\O)c3ccc4c(c3)OCCO4)C(=O)C(=O)N2CCCOC)c2ccccc21 (stereo not given),inactive,–
O=c1[nH][nH]c(C(F)(F)F)c1C=Nc1ccccc1,inactive,–
Cc1ccc(S(=O)(=O)N(CCCN2CCCC2=O)Cc2cc3c(C)ccc(C)c3[nH]c2=O)cc1,1.12 µM (active),–
CN(C)CCNC(=O)C1CCCNC1=O (stereo not given),inactive,–

Structure (SMILES),AC50,"activity, negative = inhibition"
Cc1ccc(-c2nnc(-c3ccccc3S(=O)(=O)Cc3ccc(Cl)cc3)o2)cc1,3.98 µM (active),–
CSc1nc(-c2ccccc2)nn1C(=O)c1ccccc1,inactive,–
CCOC(=O)C1=C(O)C(Nc2nccs2)(C(F)(F)F)N=C1C (stereo not given),14.1 µM (active),–
O=c1ccn(-c2cccc(C(F)(F)F)c2)nc1-c1ccn(-c2ccccc2F)n1,10 µM (active),–
CC1(C)CC(=O)C2=C(C1)Oc1nc3ccccc3cc1C2C(C#N)C#N (stereo not given),14.1 µM (active),–
NNC(=O)[C@@H](O)[C@H](O)[C@H](O)CO,–,0.183% [at 11.4 µM]
CC1(C)Cc2c(sc3c2C(=O)N(c2ccccc2)C2=NCCN23)CS1,inactive,–
COc1cccc(-c2ccc3ncnc(N(C)C)c3c2)c1,7.94 µM (active),–
C=CCNC(=O)C1CCN(S(=O)(=O)CC)CC1,inactive,–
Nc1c(N=Nc2cccc(Cl)c2)c(=O)[nH]n1-c1ccccc1,–,-21.9% [at 2.29 µM]
COc1cccc(Cn2c(NCc3cccnc3)nc3c2c(=O)n(C)c(=O)n3C)c1,3.16 µM (active),–
CCOC(=O)CSC1=NC(=O)/C(=C\c2ccc(Cl)cc2)S1,inactive,–
Cn1c(=O)n2n(c1=O)[C@H]1[C@H](O)[C@H]3O[C@H]3C(=O)[C@H]1CC2,–,-16.9% [at 11.4 µM]
CCC(C)[C@H](NC(=O)Nc1ccc(Oc2ccccc2)cc1)C(=O)O (stereo not given in full),inactive,–
CNC[C@@H](SC)c1ccc(O)c(O)c1,–,-6.87% [at 11.4 µM]
O=c1c2ccccc2nc2n1CCC2,inactive,–
c1ccc(Cc2nnc(Sc3ccccc3)c3ccccc23)cc1,12.6 µM (active),–
CC(=O)N1CCC[C@@]2(CCN(c3ncccn3)C2)C1,inactive,–
CC[N+](C)(CC)CCC[n+]1c(-c2ccccc2)c2cc(N)ccc2c2ccc(N)cc21,15.8 µM (active),–
COc1cccc(OC)c1OCCNC[C@@H]1COc2ccccc2O1,2 µM (active) and 2.51 µM (active),–
CC(C)c1ccc(O)c(NC(=O)c2ncn[nH]2)c1,10 µM (active),–
